According to PubChem BioAssay AID1159580 (chemical genetic matrix, 2015):
About 2,000 (36%) of roughly 5,500 compounds were called active. About 18% were inconclusive and are not listed. Rule as the data show it: active = normalized growth mostly below about 0.91 (no sharp cut-off); inconclusive = no clear call, values can overlap the other calls; inactive = mostly above about 0.92. This is one part of the list.

Test: chemical genetic growth profiling, strain panel (AID 1159580);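 also: tested at 20 µM; growth read once vehicle control cultures reached saturation at 30 °C; 1 = growth at the plate median or of vehicle wells; lower values mean less growth of the strain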
Conditions: growth OD

Measured: normalized growth

COc1cc2c(cc1OC)Cc1cc(OC)c(OC)cc1Cc1cc(OC)c(OC)cc1C2
inactive: S. cerevisiae deletion strains, locus YJR066W, strain TOR1, stronger effect = lower value 0.974 | S. cerevisiae deletion strains, locus YJR075W, strain HOC1, stronger effect = lower value 1.02 | S. cerevisiae deletion strains, locus YKL009W, strain mrt4, stronger effect = lower value 0.942 | S. cerevisiae deletion strains, locus YKL068W, stronger effect = lower value 1.02 | S. cerevisiae deletion strains, locus YKL085W, strain MDH1 (second series), stronger effect = lower value 0.927 | S. cerevisiae deletion strains, locus YKL085W, strain MDH1, stronger effect = lower value 0.927 | S. cerevisiae deletion strains, locus YKL160W, strain elf1, stronger effect = lower value 1.02 | S. cerevisiae deletion strains, locus YKL190W, strain CNB1, stronger effect = lower value 0.992 | S. cerevisiae deletion strains, locus YKR001C, strain vps1, stronger effect = lower value 1.04 | S. cerevisiae deletion strains, locus YKR026C, strain gcn3, stronger effect = lower value 1 | S. cerevisiae deletion strains, locus YKR091W, strain srl3, stronger effect = lower value 1.03 | S. cerevisiae deletion strains, locus YLL001W, strain dnm1, stronger effect = lower value 1.01 | S. cerevisiae deletion strains, locus YLL026W, stronger effect = lower value 1.04 | S. cerevisiae deletion strains, locus YLL041C, strain sdh2, stronger effect = lower value 1.03 | S. cerevisiae deletion strains, locus YLR027C, strain aat2, stronger effect = lower value 1.03 | S. cerevisiae deletion strains, locus YLR039C, strain RIC1, stronger effect = lower value 1.05 | S. cerevisiae deletion strains, locus YLR058C, strain SHM2, stronger effect = lower value 1.02 | S. cerevisiae deletion strains, locus YLR102C, strain apc9, stronger effect = lower value 1.03 | S. cerevisiae deletion strains, locus YLR113W, strain HOG1, stronger effect = lower value 1.05 | S. cerevisiae deletion strains, locus YLR221C, strain rsa3, stronger effect = lower value 1.04 | S. cerevisiae deletion strains, locus YLR258W, strain gsy2, stronger effect = lower value 1.03 | S. cerevisiae deletion strains, locus YLR262C, strain YPT6 (second series), stronger effect = lower value 1.05 | S. cerevisiae deletion strains, locus YLR262C, strain YPT6, stronger effect = lower value 1.08 | S. cerevisiae deletion strains, locus YLR268W, strain sec22, stronger effect = lower value 1.04 | S. cerevisiae deletion strains, locus YLR320W, strain mms22, stronger effect = lower value 1.03 | S. cerevisiae deletion strains, locus YLR330W, strain CHS5, stronger effect = lower value 1.01 | S. cerevisiae deletion strains, locus YLR342W, strain FKS1 (second series), stronger effect = lower value 1 | S. cerevisiae deletion strains, locus YLR342W, strain FKS1, stronger effect = lower value 1.04 | S. cerevisiae deletion strains, locus YLR357W, strain rsc2, stronger effect = lower value 1.05 | S. cerevisiae deletion strains, locus YLR370C, strain arc18, stronger effect = lower value 1.03 | S. cerevisiae deletion strains, locus YLR371W, strain rom2, stronger effect = lower value 1.03 | S. cerevisiae deletion strains, locus YLR384C, strain iki3, stronger effect = lower value 1.03 | S. cerevisiae deletion strains, locus YLR418C, strain cdc73, stronger effect = lower value 1.04 | S. cerevisiae deletion strains, locus YML016C, strain PPZ1, stronger effect = lower value 1.01 | S. cerevisiae deletion strains, locus YML032C, strain rad52, stronger effect = lower value 1.01 | S. cerevisiae deletion strains, locus YML120C, strain ndi1, stronger effect = lower value 1.02 | S. cerevisiae deletion strains, locus YML124C, strain tub3, stronger effect = lower value 1.06 | S. cerevisiae deletion strains, locus YMR058W, strain fet3, stronger effect = lower value 1.03 | S. cerevisiae deletion strains, locus YMR078C, strain ctf18, stronger effect = lower value 1.04 | S. cerevisiae deletion strains, locus YMR125W, strain sto1, stronger effect = lower value 1.05 | S. cerevisiae deletion strains, locus YMR129W, stronger effect = lower value 1.04 | S. cerevisiae deletion strains, locus YMR205C, strain PFK2, stronger effect = lower value 1.05 | S. cerevisiae deletion strains, locus YMR223W, strain ubp8, stronger effect = lower value 1.03 | S. cerevisiae deletion strains, locus YMR231W, strain pep5, stronger effect = lower value 1.03 | S. cerevisiae deletion strains, locus YMR263W, strain SAP30, stronger effect = lower value 1.01 | S. cerevisiae deletion strains, locus YMR307W, strain GAS1, stronger effect = lower value 1.04 | S. cerevisiae deletion strains, locus YNL067W, strain RPL9B, stronger effect = lower value 1.03 | S. cerevisiae deletion strains, locus YNL071W, strain lat1, stronger effect = lower value 1.03 | S. cerevisiae deletion strains, locus YNL183C, strain NPR1, stronger effect = lower value 0.956 | S. cerevisiae deletion strains, locus YNL209W, strain ssb2, stronger effect = lower value 1.03 | S. cerevisiae deletion strains, locus YNL233W, strain BNI4, stronger effect = lower value 1.01 | S. cerevisiae deletion strains, locus YNL248C, strain rpa49, stronger effect = lower value 1.03 | S. cerevisiae deletion strains, locus YNL250W, strain rad50, stronger effect = lower value 1.04 | S. cerevisiae deletion strains, locus YNL271C, strain bni1, stronger effect = lower value 1.02 | S. cerevisiae deletion strains, locus YNL298W, strain CLA4, stronger effect = lower value 1.02 | S. cerevisiae deletion strains, locus YNL307C, strain MCK1, stronger effect = lower value 1.03 | S. cerevisiae deletion strains, locus YNL322C, strain KRE1 (second series), stronger effect = lower value 1.05 | S. cerevisiae deletion strains, locus YNL322C, strain KRE1, stronger effect = lower value 1.03 | S. cerevisiae deletion strains, locus YNR049C, strain mso1, stronger effect = lower value 1.03 | S. cerevisiae deletion strains, locus YNR052C, strain pop2, stronger effect = lower value 1.02 | S. cerevisiae deletion strains, locus YOL012C, strain htz1 0.876 | S. cerevisiae deletion strains, locus YOL147C, strain pex11, stronger effect = lower value 1.02 | S. cerevisiae deletion strains, locus YOR001W, strain rrp6, stronger effect = lower value 1.02 | S. cerevisiae deletion strains, locus YOR061W, strain CKA2, stronger effect = lower value 1.01 | S. cerevisiae deletion strains, locus YOR069W, strain VPS5, stronger effect = lower value 1.01 | S. cerevisiae deletion strains, locus YOR070C, strain gyp1, stronger effect = lower value 1.03 | S. cerevisiae deletion strains, locus YOR080W, strain dia2, stronger effect = lower value 1.04 | S. cerevisiae deletion strains, locus YOR083W, strain WHI5, stronger effect = lower value 1.01 | S. cerevisiae deletion strains, locus YOR106W, strain vam3, stronger effect = lower value 1.07 | S. cerevisiae deletion strains, locus YOR136W, strain idh2, stronger effect = lower value 1.05 | S. cerevisiae deletion strains, locus YOR144C, strain elg1, stronger effect = lower value 1.04 | S. cerevisiae deletion strains, locus YOR184W, strain ser1, stronger effect = lower value 1.03 | S. cerevisiae deletion strains, locus YOR231W, strain MKK1, stronger effect = lower value 1.04 | S. cerevisiae deletion strains, locus YOR265W, strain rbl2, stronger effect = lower value 1.02 | S. cerevisiae deletion strains, locus YOR270C, strain vph1, stronger effect = lower value 1.03 | S. cerevisiae deletion strains, locus YOR290C, strain snf2, stronger effect = lower value 0.995 | S. cerevisiae deletion strains, locus YOR316C, strain cot1, stronger effect = lower value 1.02 | S. cerevisiae deletion strains, locus YPL051W, strain arl3, stronger effect = lower value 1.02 | S. cerevisiae deletion strains, locus YPL055C, strain LGE1, stronger effect = lower value 1.03 | S. cerevisiae deletion strains, locus YPL078C, strain atp4, stronger effect = lower value 1.03 | S. cerevisiae deletion strains, locus YPL106C, strain sse1, stronger effect = lower value 1.06 | S. cerevisiae deletion strains, locus YPL240C, strain hsp82, stronger effect = lower value 1.02 | S. cerevisiae deletion strains, locus YPL256C, strain CLN2, stronger effect = lower value 1.06 | S. cerevisiae deletion strains, locus YPR119W, strain clb2, stronger effect = lower value 1 | S. cerevisiae deletion strains, locus YPR141C, strain kar3, stronger effect = lower value 1.03 | S. cerevisiae deletion strains, locus YPR163C, strain tif3, stronger effect = lower value 1.03 | S. cerevisiae deletion strains, locus YPR167C, strain met16, stronger effect = lower value 1.03 | S. cerevisiae deletion strains, strain wtn01, stronger effect = lower value 1.04 | S. cerevisiae strains, strain wild type, stronger effect = lower value 1.03
